ClpP mod = qHTS Assay for Activators of ClpP; 340,000 tested, 1.9% active; purified B. subtilis ClpP, FRET peptide cleavage, 20 min; Potency, µM (titrated, usually from 57.5 µM); ATP-dependent Clp protease proteolytic subunit (Bacillus subtilis (strain 168)), P80244; active = well fitted falling curve with a large enough effect; inconclusive = small, poorly fitted or top-dose-only effect; inactive = no such curve, though single readings can be large or run the other way; note: the source files actives as falling curves though it sought activators and does not explain the sign; nearly all actives have a fitted effect of over 65% in size
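ClpP 10 microg/mL final, pH 8 Tris/KCl buffer with BSA, glycerol, Tween-20; compound pinned in; FRET-FV substrate; RT 20 min; Ex320/Em430; ΔFRET vs ADEP 5.8 microM, DMSO, no enzyme.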
Mito fusion yeast = inhibitors of mitochondrial division or activators of mitochondrial fusion; Potency, µM (series often up to 46.1 µM), usual class: activators; 320,000 tested, 0.23% active; AID 485298; S. cerevisiae fusion-defective mutant growth rescue, CellTiterGlo 48 h; note: nearly all actives have a fitted effect of over 45% in size
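Luminescent cell viability in 1536-well qHTS format served as the measure of rescued growth in ts fusion-mutant S. cerevisiae cultured on non-fermentable YPEG for 48 hours at 37C.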
B2AR arrestin = beta2AR (human) beta-arrestin recruitment activity | P07550 | Potency, µM (top dose mostly 46.1 µM), most hits filed as activators | beta-arrestin recruitment to beta2AR, cell-based reporter | AID 492947 | 330,000 tested, 0.02% active; note: nearly all actives have a fitted effect of over 65% in size
uPA surface inh = inhibitors of cell surface uPA generation. Potency, µM (doses to about 38.3 µM), hits mostly inhibitors. cell surface uPA generation assay, qHTS. AID 540303. 330,000 tested, 0.31% active; active = well fitted inhibition curve with a large enough effect; inconclusive = small, poorly fitted or top-dose-only effect; inactive = no such curve, though single readings can be large or run the other way; tested in mouse RAW 264.7 cells; note: nearly all actives have a fitted effect of over 55% in size
Giardia kill = Giardia lamblia killing | Giardia lamblia trophozoite viability | activity change, % at 7.66 µM, hits read low | 340,000 tested, 0.15% active | AID 540267; in the data active = activity change below about -80%; inconclusive = between about -30% and that limit;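 note: parasites exposed to compound for two days anaerobically before the ATP read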
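Media and compound were dispensed first, then trophozoites at 100 cells/well; plates sat 48 hrs at 37 deg C without oxygen before ATP luminescence reagent was added and read after 15-30 min at room temperature.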
p53 reactivation = re-activators of mutant p53; H1299 p53-A138V BP100-luciferase reporter, luminescence, 24 h; 320,000 tested, 0.063% active; Potency, µM (doses to about 92.2 µM), most hits filed as activators; AID 504706; note: nearly all actives have a fitted effect of over 45% in size
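H1299 (p53-null), stable ts p53-A138V + BP100-Luc; 1000 cells/well, Opti-MEM/10% FBS; cpd 4 pt, 1:5; 24 h, 37 deg C, 5% CO2; detection reagent 10 min RT; luminescence.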
Numbers stand for hits; - = inactive; ? = inconclusive; . = not tested or not shown; ! = not confirmed by another sample. Only some compounds are listed: those with a hit (about 2.1% of all), similar ones and a draw of the others. Unless noted, calls come from the whole dose curve; as a rule, active = well fitted curve in the direction sought with a large enough effect; inconclusive = small, poorly fitted or top-dose-only effect, or another doubt; inactive = no such curve, though single readings can be large; an effect the other way counts as inactive or inconclusive.

SMILES	ClpP mod	Mito fusion yeast	B2AR arrestin	uPA surface inh	Giardia kill	p53 reactivation
O=C(O)c1ccccc1Nc1cccc(OCc2ccc3ccccc3n2)c1	-	14.6µM!	-	-	-	-
Cc1ccc(C(=O)NCCn2c(N)c(C#N)c3nc4ccccc4nc32)cc1	22µM	-	-	-	-	-
CCCCCCCOc1ccc(CC(=O)NO)cc1	-	.	.	.	.	.
CCN1CCN(CCCNC(=O)c2cn(CCOC)c(=O)c3c2c2ccccc2n3C)CC1	3.2µM	-	-	.	-	-
O=c1cc2c(nn1Cc1ccccc1)-c1ccccc1CC2	.	-	-	-	-	-
COC(=O)c1ccccc1OC(=O)c1cc2ccccc2oc1=O	.	-	-	-	-	-
COc1cccc(C(O)c2nc(/C=C/c3ccc(C(F)(F)F)cc3)cs2)c1 (configuration not stated)	28.2µM	.	.	.	.	.
COCCn1c(N)c(C#N)c2nc3ccccc3nc21	-	-	-	.	-	-
COc1cc(OC)c(N(C)C(=O)c2nn(C)c3c2CSc2ccccc2-3)cc1Cl	-	.	.	.	.	.
N#Cc1ccc(NC(=O)c2ccc3c(c2)nnn3C2CCCC2)cc1	-	.	.	.	.	.
Cc1ccn(C(=O)c2cc3c(C)nn(-c4ccccc4)c3s2)n1	3.55µM	-	-	-	-	-
CCc1ccc2oc(-c3cccc(NC(=O)C(C)(C)Oc4ccc(Br)cc4)c3)nc2c1	-	.	.	.	.	.
COc1cc(Cl)c(NC(=O)c2cc3ccccn3n2)c(OC)c1	-	.	.	.	.	.
COc1ccc(OC)c(NC(=O)CN2CCCN(Cc3ccccc3Cl)S2(=O)=O)c1	-	.	.	.	.	.
COc1ccc(-n2nc([N+](=O)[O-])c(=NCc3ccc4c(c3)OCO4)n2O)cc1	-	-	-	-	-92.4	?
Cc1ccc(NC(=O)N2CCc3c([nH]c4ccccc34)C2c2ccccc2F)c(Cl)c1 (configuration not stated)	-	.	.	.	.	.
COc1ccc(-c2nn(Cc3ccccc3)cc2C(=O)N2CCN(c3ccccn3)CC2)cc1OC	?	-	-	-	-	-
C=CCn1c(SCC(=O)N2CCc3ccccc3C2)nc2ccccc2c1=O	-	-	-	-	-	-
Cc1cc(-c2csc(NC(=O)c3cccc(S(=O)(=O)N(C)C)c3)n2)c(C)n1-c1ccccc1	14µM	-	-	-	-	-
O=C(Nc1cccc(NC(=O)c2ccccc2Cl)c1)c1ccc([N+](=O)[O-])o1	-	-	-	-	-103	-
COc1ccc(C2C(C#N)=C(N)Oc3c2sc2nc(C)cc(C)c32)cc1 (configuration not stated)	28µM	-	-	-	-	?
Nc1ccc(C(=O)OCC(=O)N2CCc3ccccc3C2)cc1[N+](=O)[O-]	-	11µM	-	-	-	-
COc1cccc(NC(=O)C2CCN(S(=O)(=O)c3cccc4nonc34)CC2)c1	-	.	.	.	.	.
CC(C)=CCN1CCN(Cc2cccn2-c2ccccn2)CC1CCO (configuration not stated)	28µM	-	-	-	-	-
Cc1ccccc1NS(=O)(=O)c1ccc(OCC(=O)N2CCCC2)cc1	28µM	-	-	-	-	-
SMILES	ClpP mod	Mito fusion yeast	B2AR arrestin	uPA surface inh	Giardia kill	p53 reactivation
Cn1c(=O)c(=O)n(C)c2cc(N3CCCC3)c(NC(=O)c3ccc(C(C)(C)C)cc3)cc21	35.5µM	.	.	.	.	.
O=C(Nc1ncc(Cc2ccccc2)s1)C1CCN(C(=O)c2ccco2)CC1	-	.	.	.	-	.
Cc1ccc(-n2c(SCC(=O)NCc3ccc(F)cc3)nc3c([nH]c4ccccc43)c2=O)cc1	31.6µM	.	.	.	.	.
CCC(=O)NC(c1cccs1)c1ccc2cccnc2c1O (configuration not stated)	-	-	13µM	?	-	-
O=C(N/N=C/c1cc(Br)ccc1O)c1cccc(N2CCCC2=O)c1	-	-	-	-	-	?
CCc1ccc(Cn2c(CNS(=O)(=O)c3ccc4c(c3)CCCC4)nc3cccnc32)cc1	-	.	.	.	.	.
COc1cc(/C=C2/SC(=S)N(Cc3ccccc3)C2=O)ccc1O	.	-	-	-	-	-
O=C1C2CCCN2C(=O)N1CCCCN1CCN(c2cccc(Cl)c2)CC1 (configuration not stated)	-	-	-	2.8µM	-	-
Cc1ccc(Cl)cc1-c1cc(C(=O)NCc2cc(C(F)(F)F)cc(C(F)(F)F)c2)[nH]n1	-	.	.	.	.	.
CCOc1ccccc1NC(=O)CCC(=O)Nc1ccc2nc(N3CCN(C)CC3)cc(C)c2c1	25.1µM	-	-	-	-	-
CC(C)c1nc2sc3c(SCC(=O)NCc4ccco4)ncnc3c2c2c1CCC2	25.1µM	-	-	-	?	-
O=C(C1CCCN(c2ncnc3c2nc2n3CCCCC2)C1)N1CCN(c2ccccc2)CC1 (configuration not stated)	-	-	-	-	-	-
O=C(Cn1c(=O)[nH]c2ccccc2c1=O)N1CCN(c2cccc(Cl)c2)CC1	32µM	-	-	-	-	-
c1ccc2c(c1)[nH]c1c(N3CCC4(CC3)OCCO4)ncnc12	28.2µM	-	-	-	-	-
CCc1ccccc1N(C)S(=O)(=O)c1ccc2c(c1)C(C)(C)C(=O)N2C	-	.	.	.	.	.
CC(C)(C)c1ccc(O)c(N=Cc2cccc([N+](=O)[O-])c2)c1	-	.	.	.	.	.
COc1cc(-c2nnc(SCC(=O)N3CCCC3)o2)cc(OC)c1OC	-	-	-	-	-	-
COc1cc(-c2nnc(SCC(=O)/C(C#N)=C(\C)N)o2)cc(OC)c1OC	14µM	-	-	-	-	-
CCCOc1ccc(-c2nc(C#N)c(N3CCC(C(N)=O)CC3)o2)cc1	14.1µM	-	-	.	-	-
O=C(O)C1CCCCC1C(=O)NCc1cn2ccccc2n1 (configuration not stated)	-	-	-	-	-	-
Cc1cccc(N(C)C(=O)Cn2cnc3nc4c(cc3c2=O)CCCC4)c1	-	.	.	.	.	.
COCCCN1C(=O)C(=O)/C(=C(/O)c2ccc3c(c2)OCCO3)C1c1ccc(C(=O)OC)cc1 (configuration not stated)	32µM	-	-	-	-	-
CCOC(=O)Cc1cc(-c2ccc(F)cc2)nc2ccc3ccccc3c12	22µM	-	-	-	-	-
O=C(C1CCC(Cn2c(=O)c3sccc3n(Cc3cccc(F)c3)c2=O)CC1)N1CCCCC1 (configuration not stated)	-	.	.	.	.	.
CC(NC(=O)c1ccccc1NS(=O)(=O)c1ccc(CCC(=O)O)cc1)c1ccccc1 (configuration not stated)	28.2µM	-	-	-	-	-
O=C(c1cn(CCOc2ccc(Cl)cc2)c2ccccc12)C1CCCCC1	-	.	.	.	.	.
CCc1ccc(C2c3c(n[nH]c3C)C(=O)N2c2ccc(C)cc2)cc1 (configuration not stated)	-	.	.	.	.	.
Cc1ccc(Nc2nnc(SCC(=O)NCCN3C(=O)CSC3=O)s2)cc1C	-	-	-	5.01µM	-	?
COc1cccc(C(O)c2nc(-c3cccc(F)c3)cs2)c1 (configuration not stated)	-	.	.	.	.	.
O=C(C[n+]1c(Cl)cc(Cl)c2ccccc21)c1ccccc1	-	.	.	.	.	.

From PubChem BioAssay
